Screening data (PubChem BioAssay)
In the library only some 11% were active in any assay of this set; here they are far more common.
VACV Venus inh = vaccinia inhibition (Venus reporter) | Vaccinia virus Venus reporter expression, fluorescence | Potency, µM (doses to about 36.5 µM), for the others: at the top dose activity change, negative = inhibition, hits mostly inhibitors | 330,000 compounds, 0.46% hits | AID 720580; calls by dose curve; tested in A549 cells; further: on the % scale 0 is the no-effect control and ±100 the full control effect; nearly all actives have a fitted effect of over 30% in size
NS1 function inh = blocks influenza NS1 protein function | 270,000 compounds, 0.4% hits | Potency, µM (top dose mostly 46.1 µM), without a hit: at the top dose activity, positive = more growth; calls by dose curve; further: actives are rising curves; nearly all actives have a fitted effect of over 50% in size
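Recovery from NS1-induced slow growth read by OD600 in budding yeast switched to galactose assay medium (pH 6.0, -URA) at 1:100 dilution. Compound 23 nl per well; the matching strain lacking NS1 serves as control.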
HCV inh = inhibitors of hepatitis C virus infection. Huh7.5.1 HCVcc-Cre infection, luciferase reporter, 44 h. AID 651820. 340,000 compounds, 3.4% hits. Potency, µM (top dose mostly 41.8 µM), inactives show at the highest dose activity change, negative = inhibition, most hits filed as inhibitors; further: on the % scale 0 is the no-effect control and ±100 the full control effect
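Antiviral activity was scored by luciferase reporter output from cells infected with HCVcc-Cre (~0.5 moi) in presence of compound, 44 h infection period, cells seeded 1,000/well 4 h prior.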
Vaccinia mCherry = inhibitors of vaccinia virus infection (mCherry reporter signal); 310,000 compounds, 0.63% hits; Potency, µM (top dose mostly 36.5 µM), inactives show at the highest dose activity change, negative = inhibition, actives largely listed as inhibitors; Vaccinia virus mCherry reporter infection, fluorescence; calls by dose curve; tested in A549 cells; further: on the % scale 0 is the no-effect control and ±100 the full control effect; nearly all actives have a fitted effect of over 35% in size
Pf growth 96h = P. falciparum growth inhibition at 96 hours; P. falciparum luciferase reporter growth, 96 h; Potency, µM (titrated, usually from 28.7 µM), inactives show at the top dose activity change, negative = inhibition, actives largely listed as inhibitors; 320,000 compounds, 6.9% hits; further: on the % scale 0 is the no-effect control and ±100 the full control effect
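Parasite growth measured via integrated firefly luciferase reporter in P. falciparum. Infected erythrocytes at 2% hematocrit, 0.05% parasitemia final were treated 96 hours at 37 C under 5% CO2, and luminescence was read.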
Pf growth 48h = inhibits P. falciparum growth in the first generation, 48 h. Potency, µM (titrated, usually from 28.7 µM), for inactives: at the top dose activity change, negative = inhibition, actives largely listed as inhibitors. 310,000 compounds, 5.9% hits. P. falciparum luciferase growth in erythrocytes, 48 h; further: on the % scale 0 is the no-effect control and ±100 the full control effect
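Luciferase-expressing P. falciparum in infected erythrocytes (2% hematocrit, 0.1% parasitemia final) in RPMI 1640/0.5% Albumax were exposed to compound for 48 hours at 37 C, 5% CO2; growth read as luminescence.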
Numbers without * were called inactive; ! = a repeat was not active. Unless noted, the call rests on the fitted dose curve; in most records, active means well fitted inhibition curve with a large enough effect; inconclusive means small, poorly fitted or top-dose-only effect, or another doubt; inactive means no such curve, though single readings can be large or run the other way. Potency means the concentration at half of the fitted maximal effect.

What do the screens show for `COCc1nnc(NC(=O)c2sc3ccccc3c2Cl)s1`?
NS1 function inh: -170%; HCV inh: 4%; Pf growth 96h: inconclusive; Pf growth 48h: 66%

What do the screens show for `Cc1c(-c2nc(N)nc(Nc3ccc(F)cc3)n2)oc2ccccc12`?
VACV Venus inh: inconclusive; NS1 function inh: -87%; HCV inh: 10µM*; Pf growth 96h: inconclusive; Pf growth 48h: inconclusive

How did COc1cccc(Nc2nc(N)nc(CCl)n2)c1 do in these assays?
VACV Venus inh: inconclusive; NS1 function inh: 0%; HCV inh: inconclusive; Vaccinia mCherry: 10µM*; Pf growth 96h: inconclusive; Pf growth 48h: inconclusive

Results for NC(=O)c1ccc(NC(=O)COC(=O)c2cc([N+](=O)[O-])ccc2N2CCOCC2)cc1 ?
VACV Venus inh: -4%; HCV inh: inconclusive; Vaccinia mCherry: -9%; Pf growth 96h: -15%; Pf growth 48h: 2%

What do the screens show for `CCOCCn1c(CN(C)Cc2ccccc2)nc2c1c(=O)n(C)c(=O)n2C`?
VACV Venus inh: -12%; NS1 function inh: -6%; HCV inh: -24%; Vaccinia mCherry: inactive; Pf growth 96h: 18%; Pf growth 48h: -6%

How did c1ccc2ncccc2c1 do in these assays?
VACV Venus inh: -8%; HCV inh: 17%; Vaccinia mCherry: 4%

What do the screens show for `O=C(NCCC1=CCCCC1)C1CCC(CNc2nc(=S)[nH]c3ccccc23)CC1` (stereo not given)?
VACV Venus inh: -6%; HCV inh: inconclusive; Vaccinia mCherry: inconclusive; Pf growth 96h: 24%; Pf growth 48h: inconclusive

How did CCOC(=O)c1c(NC(=O)CN2CCOCC2)sc(C(=O)NC)c1C do in these assays?
NS1 function inh: -4%; HCV inh: 0%; Pf growth 96h: inconclusive

How did COc1ccc(C2CC(c3ccc(Br)cc3)=NN2C(=O)CSC2=NN3CCCC(=O)N=C3S2)cc1 (stereo not given) do in these assays?
NS1 function inh: 0%; HCV inh: 21%; Pf growth 96h: 1%; Pf growth 48h: inconclusive

How did Cc1ccc(NC(=O)C2CCN(S(=O)(=O)c3ccc(N4CCCC4=O)cc3)CC2)cc1Cl do in these assays?
VACV Venus inh: -17%; NS1 function inh: -22%; HCV inh: 10µM*; Vaccinia mCherry: -10%; Pf growth 96h: 5.9µM*; Pf growth 48h: inconclusive

How did COc1ccc(N(CC(=O)N2CCN(c3ccccc3F)CC2)S(=O)(=O)c2c(C)noc2C)cc1 do in these assays?
VACV Venus inh: -13%; NS1 function inh: 3%; HCV inh: 7%; Vaccinia mCherry: -20%; Pf growth 96h: 5.9µM*; Pf growth 48h: -14%

What do the screens show for `C=CCn1c(SCC(=O)Nc2cc(C)nn2-c2ccccc2)nnc1C1CCCCC1`?
NS1 function inh: 0%; HCV inh: inconclusive; Pf growth 96h: 12µM*; Pf growth 48h: -15%

Results for Cc1ccc(O)c(C(=O)c2cc(C#N)c(=O)n(Cc3ccccc3)c2)c1 ?
VACV Venus inh: 7%; HCV inh: inconclusive; Vaccinia mCherry: -1%; Pf growth 96h: 7%; Pf growth 48h: -12%

How did CCNC(=O)Cn1c(=O)c2c(ncn2Cc2ccccc2)n(Cc2ccccc2)c1=O do in these assays?
NS1 function inh: 2%; HCV inh: 27%; Pf growth 96h: 1µM*; Pf growth 48h: inconclusive

Results for Cc1cc(/C=C2\C(=N)N3N=C(C(C)C)SC3=NC2=O)c(C)n1-c1ccccc1 ?
VACV Venus inh: -7%; HCV inh: -13%; Vaccinia mCherry: inactive; Pf growth 96h: 12µM*; Pf growth 48h: -2%

Results for Cc1oc(-c2ccc(Cl)cc2)nc1CS(=O)CC(=O)N1CCC2(CC1)OCCO2 (stereo not given) ?
NS1 function inh: 11%; HCV inh: -18%; Pf growth 96h: 16%; Pf growth 48h: 15%

What do the screens show for `NC(Cc1ccc(O)cc1)c1cn([C@@H](CCC(=O)O)C(=O)N2CCNCC2)nn1` (stereo not given in full)?
VACV Venus inh: -6%; NS1 function inh: -2%; HCV inh: 29%; Vaccinia mCherry: -10%; Pf growth 96h: 0%; Pf growth 48h: 3%
